Measurements published in PubChem BioAssay AID1946 (Johns Hopkins Ion Channel Center, 2009).
Among all 2,400 compounds or so, about 180 (7.5%) were called active. This is one part of a sample in which actives are shown more often than they occur. A number with no mark means an inactive call.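 Rule for the calls: active = readout below zero, meaning a drop past 3 SD under the dofetilide-free negative control mean; inactive = the rest.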

The molecules below were run against Potassium voltage-gated channel subfamily KQT member 2 (Rattus norvegicus) (UniProt O88943) (assay: rat KCNQ2 channel inhibition by compounds alone, confirmation, counter-screen for hERG block protector project, cell-based, CHO, FluxOR thallium flux (AID 1946)). Details: CHO-KCNQ2 cells, FluxOR thallium flux fluorescence; at 10 µM; stronger effect = lower value; zero marks the 3-SD hit cutoff.
Chain of Potassium voltage-gated channel subfamily KQT member 2 (Rattus norvegicus) (O88943 whole entry, looked up): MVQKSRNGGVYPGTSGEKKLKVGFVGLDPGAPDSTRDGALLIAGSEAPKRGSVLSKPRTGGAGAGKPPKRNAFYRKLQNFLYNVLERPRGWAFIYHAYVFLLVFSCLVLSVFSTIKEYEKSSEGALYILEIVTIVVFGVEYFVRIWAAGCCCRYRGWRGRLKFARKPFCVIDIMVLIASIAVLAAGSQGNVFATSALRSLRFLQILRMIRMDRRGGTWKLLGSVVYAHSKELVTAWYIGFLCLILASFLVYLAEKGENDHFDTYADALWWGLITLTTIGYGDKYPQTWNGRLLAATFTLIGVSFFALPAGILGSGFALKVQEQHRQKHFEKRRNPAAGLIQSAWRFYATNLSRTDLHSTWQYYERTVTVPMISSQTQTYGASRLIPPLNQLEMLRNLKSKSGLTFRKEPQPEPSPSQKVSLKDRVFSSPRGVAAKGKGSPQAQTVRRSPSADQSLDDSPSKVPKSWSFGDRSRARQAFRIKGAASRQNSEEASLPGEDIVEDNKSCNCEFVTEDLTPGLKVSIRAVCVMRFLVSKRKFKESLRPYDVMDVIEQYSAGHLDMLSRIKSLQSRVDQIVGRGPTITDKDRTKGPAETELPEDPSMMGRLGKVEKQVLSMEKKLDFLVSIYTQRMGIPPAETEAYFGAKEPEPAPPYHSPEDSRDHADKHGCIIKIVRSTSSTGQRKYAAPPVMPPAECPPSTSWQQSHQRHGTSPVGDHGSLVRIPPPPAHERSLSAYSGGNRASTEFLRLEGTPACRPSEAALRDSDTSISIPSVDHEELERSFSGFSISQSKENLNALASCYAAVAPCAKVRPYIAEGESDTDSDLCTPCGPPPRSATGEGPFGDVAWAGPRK

Row | Compound | activity change vs negative control
1 | CCOc1ccc2nc(/N=C/c3nc(-c4ccc(Br)cc4)oc3O)sc2c1 | 13.7%
2 | COc1ccccc1NC(=O)C1CCCN1C(=O)NCc1ccccc1 (centres undefined) | -1.2% (active)
3 | COC(=O)C1=C(C)NC2=C(C(=O)CCC2)C1c1ccc(-c2ccsc2C(=O)OC)o1 (centres undefined) | 75.1%
4 | O=C(CSc1ncnc2c1cnn2-c1ccc(Cl)cc1)NCc1ccc2c(c1)OCO2 | 12%
5 | COc1ccc(NC(=O)C(=O)NNC(=O)COc2ccc(Cl)cc2)c(OC)c1 | 38.6%
6 | O=c1c(-c2cccc3ccccc23)[n+]([O-])c2ccccc2n1O | 27.4%
7 | S=c1nc(Cc2ccccc2)[nH]c2ccccc12 | 98.8%
8 | O=C(NC(=S)N1CCc2ccccc21)c1ccccc1Cl | 93%
9 | CC1c2nc3ccccc3n2C(CC(=O)NCCCN2CCOCC2)C(=O)N1Cc1ccccc1 (centres undefined) | 12%
10 | COc1ccc(-n2ncc3c2CC(C)(C)CC3NC(=O)c2cn[nH]c2)cc1 (centres undefined) | 0.2%
11 | COC(=O)c1ccc(/C=C/c2ccc3cccc(OC)c3n2)cc1 | -0.2% (active)
12 | O=C1C(=O)N(CCN2CCOCC2)C(c2cccnc2)/C1=C(/O)c1ccc(Cl)cc1 (centres undefined) | 6.1%
13 | CCC1(c2ccc(Cl)cc2)NC(=S)N(c2ccc(C)c(C)c2)N1 (centres undefined) | 124%
14 | Cc1ccc(S(=O)(=O)N(C)C)cc1NC(=S)NC(C)CCCC(C)C (centres undefined) | -2.5% (active)
15 | CCSc1nc2c(sc3ccccc32)c(=O)n1C(C)C | 54.6%
16 | Cc1nc(NCCc2ccc(S(N)(=O)=O)cc2)c2c(C)c(C)sc2n1 | 15.2%
17 | Cc1cccc(N2CCN(C(=O)Cc3c(C(=O)O)[nH]c4ccc(Cl)cc34)CC2)c1C | 38.6%
18 | Cc1ccccc1C(=O)NNC(=O)C(=O)Nc1cccc(Cl)c1C | 40.7%
19 | CC(C)CN1C(=O)/C(=C/c2cccs2)NC1=S | 113%
20 | CCCn1c(SCN2C(=O)c3ccccc3C2=O)nc2cc(Cl)ccc2c1=O | 50.5%
21 | O=c1[nH]c(N2CCN(c3ccccc3)CC2)nc2c1CCCC2 | 12%
22 | Cn1c(O)c(N=Nc2nc(-c3ccccc3)cs2)c2ccccc21 | 90.8%

Row | Compound | activity change vs negative control
23 | CCOC(=O)C(=CNc1ccc(OC)cc1[N+](=O)[O-])C(=O)OCC | 13.9%
24 | Cc1ccc(C)n1-n1c(C)nc2scc(-c3ccccc3)c2c1=O | -3.2% (active)
25 | Cc1ccc(CNC(=O)C2=CCN(S(=O)(=O)c3ccc(C)cc3)CC2)cc1 | 6.4%
26 | CCCCCC(=O)NNC(=S)NC(=O)c1ccc([N+](=O)[O-])cc1 | -10.1% (active)
27 | CC(C)N1CC(C(=O)Nc2ccc(Cl)c(Cl)c2)CC1=O (centres undefined) | -0.8% (active)
28 | CC(NC(=S)NC1CCCCC1)c1ccccc1 (centres undefined) | 29.9%
29 | S=c1[nH]cnc2scc(-c3ccccc3)c12 | 74.3%
30 | O=C(Nc1ccc(Cl)c(-c2nc3ccccc3[nH]2)c1)c1cccnc1 | -19.3% (active)
31 | C=CCNC(=S)Nc1nc2c(cc1C(=O)OCC)CCCC2 | 15.6%
32 | CC(=O)Nc1ccccc1C(=O)C(=O)Nc1ccccc1 | -2% (active)
33 | Cc1ccc2cc(CN(CCCN(C)C)C(=S)NCc3ccccc3)c(=O)[nH]c2c1C | -0.3% (active)
34 | O=C(CCSc1ccc(Br)cc1)c1ccc(O)cc1 | 8.7%
35 | O=C(NC(=S)N(CCc1ccccc1)CCc1ccccc1)c1ccco1 | 67.4%
36 | CCOC(=O)C1CCN(S(=O)(=O)c2cccc3nonc23)CC1 | 20.3%
37 | CCC(=O)N1CCN(c2nc(CC)nc3sc4c(c23)CCCC4)CC1 | -20.7% (active)
38 | CCN(CC)C(=S)NC(=O)c1ccc(Cl)cc1Cl | 32%
39 | CC(=O)c1ccc(N2CCN(C(=O)Cc3ccccc3)CC2)c(F)c1 | -0.2% (active)
40 | CCOC(=O)C1CCCN(C(=S)NC(=O)/C=C/c2ccc(F)cc2)C1 (centres undefined) | 1.2%
41 | O=C(Nc1nc(=S)ss1)c1ccc(Cl)cc1Cl | 122%
42 | O=C(CN1C(=O)S/C(=C\c2cccs2)C1=O)Nc1ccc(O)c(C(=O)O)c1 | 7.9%
43 | Cc1sc2nc(CN3CCOCC3)[nH]c(=S)c2c1C | 108%
44 | CCc1ccc(NC(=O)C(=O)NNC(=O)c2ccc(OC)cc2)cc1 | 122%

Row | Compound | activity change vs negative control
45 | Cc1nc(-c2ccccc2)cn(O)c1=O | 20.4%
46 | CC1Cc2ccccc2N1C(=S)NC(=O)c1cccc(Br)c1 (centres undefined) | 143%
47 | O=C(Cn1nnc(-c2cccc(C(F)(F)F)c2)n1)N1CCCCCC1 | 44.7%
48 | O=C1CSC(=S)N1/N=C/c1cc(Br)ccc1O | 21.5%
49 | O=C(COc1ccc(Br)cc1Cl)NC(=S)N1CCc2ccccc21 | 9.4%
50 | Cc1ccc2oc3c(c(=O)c2c1)C(c1cccs1)N(CCCN(C)C)C3=O (centres undefined) | 21.6%
51 | Cc1nc2ccccc2n1-c1ccccc1 | 19.5%
52 | Cc1ccc(NC(=O)CN2C(=O)S/C(=C\c3ccc(-c4cccc(C(=O)O)c4C)o3)C2=O)cc1 | -4% (active)
53 | CCOC(=O)c1c(O)c2ccccc2n(C)c1=O | 17.5%
54 | C=CCSc1nc2sc3c(c2c(=O)n1CC)CCc1ccccc1-3 | 35%
55 | CCCCn1c(N)c(C(=S)NC(=O)CC(C)(C)C)c(=O)n(C)c1=O | 40.5%
56 | Cc1ccc2nsnc2c1S(=O)(=O)Nc1cccc2nsnc12 | 27.1%
57 | CCC(C)N(C(=O)CSc1nnc(NC(C)C)s1)C1CCS(=O)(=O)C1 (centres undefined) | -0.9% (active)
58 | Cc1nnc(NC(=O)C2CCCN(S(=O)(=O)c3ccccc3C(F)(F)F)C2)s1 (centres undefined) | 19.4%
59 | Cc1ccc(C(=O)CC(=O)c2cccc(F)c2)c(O)c1 | 7.2%
60 | O=C(c1ccc(C(F)(F)F)cc1)C1CCCN(C(=O)CCc2ccncc2)C1 (centres undefined) | 4.7%
61 | CCCN(CCC)C(=S)NC(=O)c1ccc(-c2ccccc2)cc1 | 106%
62 | O=C(NC(=S)N1CCCc2ccccc21)c1ccccc1 | 21.6%
63 | CC(C)c1nc2sc3c(=S)nc[nH]c3c2c2c1CCC2 | 45.5%
64 | COc1ccccc1C1C(C(=O)c2ccc(C)o2)=C(O)C(=O)N1c1cc(C)on1 (centres undefined) | 14.4%
